Consider nine compounds from PubChem BioAssay (Tox21).

Experiment [1] is described as follows: Nuclear factor erythroid 2-related factor 2/antioxidant responsive element (Nrf2/ARE) small molecule agonists: luciferase reporter gene qHTS assay in human keratinocytes (AID 1919969). Also: nearly all actives have a fitted effect of over 35% in size. On the technique in general: In a reporter assay the amount or activity of a reporter protein is the signal.
Experiment [2] in a line: G protein-coupled receptor (GPCR) small molecule agonists, calcium flux assay: HEK293 wild type cell line counter screen (AID 1920065). Also: potency is read from the fitted curve at half-maximal effect. In outline: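 Tox21 10K compounds, 15 concentrations each in triplicate, pin-transferred in DMSO onto dye-loaded cells; kinetic read at 480/540 nm for 3 min, 1 s intervals.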
The nature of experiment [3]: p53 small molecule agonists, cell-based qHTS assay with human liver microsomes (AID 1963577). The gist of the method: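 p53RE-bla cells, 4,000/well, compound added after 5 h, with human liver microsomes 0.5 mg/mL and NADPH 0.5 mg/mL final; 16 h at 37 C, then LiveBLAzer 2 h RT, fluorescence.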
Background: In qHTS, concentration-response curves come from the screen itself.

Experiment [4] in a line: p53 small molecule agonists, cell-based qHTS assay with rat liver microsomes (AID 1963578). In outline:
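p53RE-bla cells, 4,000/well, pre-incubated 5 h, then given compounds plus rat liver microsomes (0.5 mg/mL final) and NADPH (0.5 mg/mL final). Incubation 16 h at 37 C; beta-lactamase reporter read by LiveBLAzer fluorescence after 2 h at room temperature.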

Experiment [5] in a line: p53 small molecule agonists, cell-based qHTS assay with human liver microsomes: qHTS cell viability counter screen (AID 1963579). Also: nearly all actives have a fitted effect of over 45% in size. In outline: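 p53RE-bla cells, 4,000/well, dosed 5 hours after plating, with human liver microsomes (0.5 mg/mL final) plus NADPH (0.5 mg/mL final), 16 hours at 37 C. Viability read as CellTiter-Glo luminescence after 30 min at room temperature.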

A short description of experiment [6]: p53 small molecule agonists, cell-based qHTS assay with rat liver microsomes: qHTS cell viability counter screen (AID 1963580). Also: nearly all actives have a fitted effect of over 45% in size. The gist of the method: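 Cytotoxicity counter screen: intracellular ATP read by CellTiter-Glo luminescence in the p53 reporter wells. HCT-116 p53RE-bla cells were treated for 16 h at 37 C alongside rat liver microsomes and NADPH, each 0.5 mg/mL final.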

Experiment [7] is described as follows: p53 small molecule agonists, cell-based qHTS assay: qHTS cell viability counter screen (AID 1963581). Also: nearly all actives have a fitted effect of over 45% in size. The gist of the method:
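ATP content measured by luminescence in HCT-116 p53RE-bla cells treated 16 h at 37 C, same wells as the reporter screen.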

A short description of experiment [8]: p53 small molecule agonists, cell-based qHTS assay (AID 1963582; active = well fitted activation curve with a large enough effect in the signal ratio in the repeat runs, not every such curve was filed as active; the % refers to the signal ratio). In outline:
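16 h compound exposure (37 C) of p53 response element–bla cells, preceded by 5 h recovery at 37 C/5% CO2; read-out via LiveBLAzer B/G FRET substrate, 2 h RT, fluorescence intensity.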

For experiment [9], the target named is 5-hydroxytryptamine receptor 2A (Homo sapiens) (UniProt P28223). The experiment in a line: 5-hydroxytryptamine receptor 2A (HTR2A) small molecule antagonists, cell-based qHTS assay (AID 1963586). Also: nearly all actives have a fitted effect of over 45% in size. The gist of the method:
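CHO cells stably expressing human HTR2A were plated for 18 h at 37 C, then loaded with calcium dye for 1 h. Compounds were preincubated 5 min at room temperature before DOI (4 nM solution) was added. Kinetic fluorescence was read for 3 min.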

Experiment [10] shares this target. The experiment can be described thus: 5-hydroxytryptamine receptor 2A (HTR2A) small molecule agonists, cell-based qHTS assay (AID 1963587). Also: nearly all actives have a fitted effect of over 30% in size. Also: potency is read from the fitted curve at half-maximal effect. The gist of the method: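 Kinetic calcium-flux fluorescence (2 min, 1 sec intervals) after compound addition in agonist mode. HTR2A-CHO cells were cultured 18 h, then dye-loaded 1 h at 37 C.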
Experiment [11] concerns the target Muscarinic acetylcholine receptor M1 (Homo sapiens) (UniProt P11229). The experiment in a line: Cholinergic receptor muscarinic 1 (CHRM1) small molecule antagonists, cell-based qHTS assay (AID 1963588). Also: nearly all actives have a fitted effect of over 40% in size. The gist of the method:
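Compounds were tested at 15 concentrations in three independent runs. Dye-loaded CHRM1-CHO cells were exposed 5 min at room temperature before stimulation by acetylcholine added at 50nM. Intracellular calcium was read kinetically on FDSS for 3 min.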

Experiment [12] has the same target. The experiment in a line: Cholinergic receptor muscarinic 1 (CHRM1) small molecule agonists, cell-based qHTS assay (AID 1963589). Also: nearly all actives have a fitted effect of over 35% in size. Also: potency is read from the fitted curve at half-maximal effect. The gist of the method: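 Homogeneous fluorescence calcium flux, agonist mode. Human M1-expressing CHO cells; compound dosed at 15 concentrations, three independent runs; signal sampled every 1 sec.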
Experiment [13] in a line: cAMP Responsive Elements (CRE) small molecule agonists, cell-based qHTS assay (AID 1963590). In outline: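 HEK 293T cells stably bearing CRE-bla were plated at 2,000 cells per well and rested 18 h. Compounds, positive controls or DMSO were added for 3 h at 37 C. LiveBLAzer B/G substrate was then loaded for 2 h at room temperature.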
A short description of experiment [14]: cAMP Responsive Elements (CRE) small molecule antagonists, cell-based qHTS assay (AID 1963591; active = well fitted inhibition curve with a large enough effect in the signal ratio in the repeat runs, not every such curve was filed as active; the % refers to the signal ratio). In outline: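 First, CRE-bla HEK293T cells settled 18 h at 37 C. Next, compound and 0.25 uM final NKH477 were applied for 3 h. Last, LiveBLAzer B/G substrate was loaded for 2 h at room temperature.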
Experiment [15] concerns the target Beta-2 adrenergic receptor (Homo sapiens) (UniProt P07550). The experiment in a line: Adrenergic beta2 receptor (ADRB2) small molecule antagonists, cell-based qHTS assay (AID 1963592). Also: series mostly up to about 92 µM; nearly all actives have a fitted effect of over 50% in size. In outline:
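Assay format: CHO-ADRB2 cells, 18-20hr seeding at 37C/5% CO2, then compound plus 1nM isoproterenol agonist mix for 0.5hr RT. Homogeneous time-resolved fluorescence cAMP detection after 1hr, expressed as 665/615 nm ratio.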

Experiment [16] addresses Gonadotropin-releasing hormone receptor (Homo sapiens) (UniProt P30968). The experiment in a line: Human gonadotropin-releasing hormone receptor (GnRHR) small molecule agonists, calcium flux assay in GnRHR-HEK293 cells (AID 1920063). Also: nearly all actives have a fitted effect of over 35% in size. The gist of the method:
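Compounds dissolved in DMSO are pin-transferred onto dye-loaded GnRHR-HEK293 cells, which were seeded 18 h before at 37 C/5% CO2. Calcium signal is read as fluorescence intensity at 1 s intervals for 3 min.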
Background: Calcium assays in cells follow changes in intracellular calcium, usually with a dye or a luminescent sensor.

The target in experiment [17] is KiSS-1 receptor (Homo sapiens) (UniProt Q969F8). The experiment can be described thus: Human kisspeptin (KISS1R) small molecule agonists, calcium flux assay in KISS1R-HEK293 cells (AID 1920064; active = well fitted activation curve with a large enough effect in the repeat runs). In outline: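 Cell line: HEK293, stable human KISS1R. Dye loading 1 h at 37 C after 18 h culture. Read: kinetic fluorescence, 480/540 nm, 3 min at 1 s intervals.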
In experiment [18] the target is Beta-2 adrenergic receptor (Homo sapiens) (UniProt P07550). The experiment can be described thus: Adrenergic beta2 receptor (ADRB2) small molecule agonists, cell-based qHTS assay (AID 1963593).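 Also: CHO cells stably overexpressing human ADRB2.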 In outline: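 CHO cells stably over-expressing ADRB2 were plated overnight at 37C, then dosed with compounds plus a stimulation mix containing 100uM IBMX and 25uM Ro-20-1724 for 0.5hr at room temperature. cAMP was measured by HTRF competition, 1hr.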

The target of experiment [19] is D(2) dopamine receptor (Homo sapiens) (UniProt P14416). The experiment can be described thus: Dopamine D2 receptor (DRD2) small molecule agonists, cell-based qHTS assay (AID 1963594). Also: nearly all actives have a fitted effect of over 35% in size. The gist of the method: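 cAMP accumulation in DRD2-HEK293 cells measured by HTRF after 1 h detection; compounds added 10 min before NKH477 (200nM […]) forskolin-analogue stimulation, 30 min at room temperature, with Ro20-1724 present at 0.1 mM final.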

Experiment [20] has the same target. The experiment in a line: Dopamine D2 receptor (DRD2) small molecule antagonists, cell-based qHTS assay (AID 1963595; active = well fitted inhibition curve with a large enough effect in the signal ratio in the repeat runs, with a control signal flat; the % refers to the signal ratio). The gist of the method:
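HEK293 cells stably expressing DRD2 were preincubated with 0.1 mM Ro20-1724, then with compound for 10 min at room temperature. Cells were stimulated with 200 nM NKH477 plus 12 nM quinpirole for 30 min, and cAMP was read by HTRF.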

Inconclusive results are not listed. Activity calls are given as the source filed them. Unless noted, calls follow the shape of the full dose curve. Square brackets hold non-standard residues; d marks the D form. Peptide text beside a SMILES is read from it. pGlu = O=C1CC[C@@H](C(=O)O)N1

Gonadotropin-releasing hormone receptor (Homo sapiens), sequence (P30968 whole entry, looked up): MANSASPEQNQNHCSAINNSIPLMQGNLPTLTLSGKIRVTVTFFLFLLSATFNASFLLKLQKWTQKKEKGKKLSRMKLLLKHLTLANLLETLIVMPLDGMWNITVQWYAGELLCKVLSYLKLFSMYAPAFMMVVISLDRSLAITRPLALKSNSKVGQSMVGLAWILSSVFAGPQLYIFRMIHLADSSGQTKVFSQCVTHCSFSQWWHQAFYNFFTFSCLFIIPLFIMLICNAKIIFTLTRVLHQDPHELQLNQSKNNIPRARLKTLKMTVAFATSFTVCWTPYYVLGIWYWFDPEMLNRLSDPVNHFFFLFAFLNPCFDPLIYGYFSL
D(2) dopamine receptor (Homo sapiens), sequence (P14416 whole entry, looked up): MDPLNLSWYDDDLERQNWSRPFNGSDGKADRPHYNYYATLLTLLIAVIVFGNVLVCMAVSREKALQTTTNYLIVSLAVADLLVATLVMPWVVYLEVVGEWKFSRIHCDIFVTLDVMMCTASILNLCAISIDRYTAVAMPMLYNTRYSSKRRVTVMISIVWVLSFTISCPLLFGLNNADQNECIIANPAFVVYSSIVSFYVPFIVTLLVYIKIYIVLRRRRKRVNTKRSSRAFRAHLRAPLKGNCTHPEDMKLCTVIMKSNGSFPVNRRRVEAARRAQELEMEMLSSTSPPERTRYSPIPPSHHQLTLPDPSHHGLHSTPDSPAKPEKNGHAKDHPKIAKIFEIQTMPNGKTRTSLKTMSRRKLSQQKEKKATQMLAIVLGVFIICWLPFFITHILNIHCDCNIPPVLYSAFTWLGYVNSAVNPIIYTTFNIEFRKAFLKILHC
KiSS-1 receptor (Homo sapiens), sequence (Q969F8 whole entry, looked up): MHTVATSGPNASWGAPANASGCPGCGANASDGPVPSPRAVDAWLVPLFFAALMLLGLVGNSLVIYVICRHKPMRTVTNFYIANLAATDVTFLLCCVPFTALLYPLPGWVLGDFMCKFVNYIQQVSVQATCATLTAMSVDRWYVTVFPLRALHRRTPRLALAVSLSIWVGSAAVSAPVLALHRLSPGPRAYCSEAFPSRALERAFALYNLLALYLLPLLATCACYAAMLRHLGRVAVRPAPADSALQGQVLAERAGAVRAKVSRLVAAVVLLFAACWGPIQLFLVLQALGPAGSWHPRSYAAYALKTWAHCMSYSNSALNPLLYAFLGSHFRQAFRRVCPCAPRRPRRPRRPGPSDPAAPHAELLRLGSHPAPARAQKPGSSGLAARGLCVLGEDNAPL
5-hydroxytryptamine receptor 2A (Homo sapiens), sequence (P28223 whole entry, looked up): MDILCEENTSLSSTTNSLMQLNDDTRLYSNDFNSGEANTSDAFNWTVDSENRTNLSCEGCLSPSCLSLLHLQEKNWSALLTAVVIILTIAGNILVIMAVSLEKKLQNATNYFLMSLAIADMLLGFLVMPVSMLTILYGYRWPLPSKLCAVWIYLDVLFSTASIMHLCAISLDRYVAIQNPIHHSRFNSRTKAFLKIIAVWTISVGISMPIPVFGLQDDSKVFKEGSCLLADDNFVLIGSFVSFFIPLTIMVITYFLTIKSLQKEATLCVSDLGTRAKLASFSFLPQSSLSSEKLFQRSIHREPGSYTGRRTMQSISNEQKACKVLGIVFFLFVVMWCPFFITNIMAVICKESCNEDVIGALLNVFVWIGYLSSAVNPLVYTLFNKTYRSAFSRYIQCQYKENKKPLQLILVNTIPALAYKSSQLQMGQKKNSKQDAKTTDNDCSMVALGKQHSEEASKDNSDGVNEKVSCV
Beta-2 adrenergic receptor (Homo sapiens), sequence (P07550 whole entry, looked up): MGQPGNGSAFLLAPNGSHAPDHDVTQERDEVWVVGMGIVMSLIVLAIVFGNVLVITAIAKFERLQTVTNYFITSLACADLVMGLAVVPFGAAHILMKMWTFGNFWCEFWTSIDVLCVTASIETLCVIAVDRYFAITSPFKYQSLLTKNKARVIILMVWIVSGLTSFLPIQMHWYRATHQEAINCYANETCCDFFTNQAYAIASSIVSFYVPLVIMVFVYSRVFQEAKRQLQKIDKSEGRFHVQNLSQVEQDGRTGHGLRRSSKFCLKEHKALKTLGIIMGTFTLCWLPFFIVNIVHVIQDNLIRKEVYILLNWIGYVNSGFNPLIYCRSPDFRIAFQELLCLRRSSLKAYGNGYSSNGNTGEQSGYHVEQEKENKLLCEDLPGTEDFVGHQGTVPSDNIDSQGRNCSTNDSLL
Muscarinic acetylcholine receptor M1 (Homo sapiens), sequence (P11229 whole entry, looked up): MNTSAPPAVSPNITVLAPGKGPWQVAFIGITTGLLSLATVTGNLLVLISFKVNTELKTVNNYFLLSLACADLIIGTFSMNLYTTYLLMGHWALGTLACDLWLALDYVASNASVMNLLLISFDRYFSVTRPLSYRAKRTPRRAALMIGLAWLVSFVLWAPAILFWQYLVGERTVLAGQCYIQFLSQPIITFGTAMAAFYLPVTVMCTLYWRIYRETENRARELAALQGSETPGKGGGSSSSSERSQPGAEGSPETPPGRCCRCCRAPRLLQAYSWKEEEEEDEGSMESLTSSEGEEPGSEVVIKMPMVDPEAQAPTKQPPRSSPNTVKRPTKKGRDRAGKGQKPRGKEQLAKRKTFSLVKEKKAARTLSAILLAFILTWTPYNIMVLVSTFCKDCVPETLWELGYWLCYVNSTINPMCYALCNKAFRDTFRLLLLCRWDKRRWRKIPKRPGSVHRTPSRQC

Take `Nc1nc(N)c(N)c(N)n1`: the Potency entry in experiment [1], in [3], in experiment [4], in experiment [5], in experiment [6] and in experiment [7] was “inactive” throughout. Moreover, the Potency entry in experiment [8], in experiment [9], in experiment [11], in experiment [13], in [14] and in [15] was “inactive” in each case. Further, the Potency was 39.1 µM (active) in experiment [2], 43.9 µM (active) in [10] and 55.2 µM (active) in experiment [12].

Regarding `CC(C)c1c(CN(C)C(C)Cc2ccccc2)n(C)n(-c2ccccc2)c1=O` (stereo not given), the Potency entry in experiment [16], in [17], in experiment [2], in experiment [3], in experiment [4] and in experiment [5] was “inactive” throughout. Besides, the Potency result in [6], in [7], in [8], in experiment [10], in experiment [11] and in [12] was “inactive” each time. The Potency entry in experiment [15], in experiment [18] and in experiment [19] was “inactive” throughout.

Take `CC(C)N1C(=O)N(c2ccccc2)CSC1=NC(C)(C)C`: the Potency entry in experiment [16], in experiment [17], in experiment [2], in [3], in [4] and in experiment [5] was “inactive” in each case. In addition, the Potency entry in [6], in [7], in experiment [9], in experiment [10], in experiment [11] and in experiment [12] was “inactive” each time. The Potency result in experiment [15], in experiment [18], in [19] and in experiment [20] was “inactive” in each case.

Consider `Nc1ccccc1C(=O)Oc1ccc2ccccc2c1`, for which the Potency result in [16], in experiment [17], in experiment [2], in experiment [3], in experiment [4] and in experiment [5] was “inactive” each time. In addition, the Potency result in experiment [6], in experiment [8], in [9], in experiment [10], in experiment [12] and in experiment [15] was “inactive” in each case. Also, the Potency result in [19] and in experiment [20] was “inactive” in each case.

Turning to `CCCCP(CCCC)CCCC`, the Potency result in [16], in experiment [17], in experiment [2], in [3], in [4] and in [5] was “inactive” throughout. For the same compound, the Potency entry in experiment [6], in [7], in experiment [8], in experiment [9], in experiment [10] and in experiment [11] was “inactive” throughout. For the same compound, the Potency result in experiment [12], in experiment [15], in [18], in [19] and in experiment [20] was “inactive” in each case.

In the case of `CCNC(=O)[C@@H]1CCCN1C(=O)[C@H](CCCN=C(N)N)NC(=O)[C@H](CC(C)C)NC(=O)CNC(=O)[C@H](Cc1ccc(O)cc1)NC(=O)[C@H](CO)NC(=O)[C@H](Cc1c[nH]c2ccccc12)NC(=O)[C@H](Cc1cnc[nH]1)NC(=O)[C@@H]1CCC(=O)N1` ([pGlu]HWSYGLRP-NHEt), the Potency entry in [10] and in experiment [11] was “inactive” in each case.

With `Cc1ccc2ccccc2c1C`, the Potency entry in [9], in [11], in [12] and in experiment [20] was “inactive” in each case.

Consider `N#CN`, for which the Potency entry in [16], in experiment [17], in experiment [2], in experiment [5], in [7] and in experiment [9] was “inactive” each time. Moreover, the Potency entry in [11], in [12], in experiment [13], in [14], in experiment [15] and in [18] was “inactive” throughout. Besides, the Potency entry in [19] and in experiment [20] was “inactive” each time.

As for `C#C[C@]1(O)CC[C@H]2[C@@H]3CCC4=CC(=O)CCC4=C3C=C[C@@]21CC`, the Potency result in [16], in experiment [17], in experiment [2], in experiment [5], in experiment [10] and in [11] was “inactive” each time. In addition, the Potency entry in experiment [12] and in [19] was “inactive” in each case.
